Several values for one entry are separate records, joined by “and”; a condition that tells them apart may be missing. Identical values can stand only once. Records with an inconclusive call do not appear. Where a structure was tested more than once in an assay, its records may differ in their call. Activity calls are given as the source filed them. Calls come from the whole dose curve; as a rule, active = well fitted inhibition curve with a large enough effect; inconclusive = small, poorly fitted or top-dose-only effect; inactive = no such curve, though single readings can be large or run the other way.
% is set by controls: 0 for no effect and ±100 for the full control effect; potency is the fitted concentration of half-maximal effect.

A short description of the assay: Confirmatory qHTS for small molecule stabilizers of the endoplasmic reticulum resident proteome: Secreted ER Calcium Modulated Protein (SERCaMP) assay (AID 1508628). Note: nearly all actives have a fitted effect of over 40% in size. The note with it: SERCaMP secreted luciferase ER calcium/proteostasis reporter; series mostly up to 76.3 µM; activity change, negative = decrease: at the top concentration. An excerpt:
Assay Provider: Brandon K. Harvey Ph.D.
National Institute on Drug Abuse, National Institutes of Health, Baltimore, MD
Endoplasmic reticulum (ER) dysregulation is associated with human pathologies including neurodegenerative, cardiovascular, muscular, and diabetic conditions. Maintenance of ER calcium is critical for functions of the ER and its depletion can lead to loss of ER resident proteins, in a process termed exodosis. Therapeutic compounds capable of attenuating the redistribution of ER proteins under pathological conditions may slow or stop disease progression. To identify such compounds, we performed a quantitative high-throughput screen (qHTS) using the SERCaMP assay, which monitors secretion of ER resident proteins triggered by calcium depletion.
SERCaMP was initially developed as a reporter of ER calcium homeostasis using a Gaussia luciferase with a modified signal peptide and carboxy-terminus (GLuc-SERCaMP), modifications that confer secretion of the reporter in response to ER calcium depletion (Henderson et al., 2014). The assay was used to screen 9,501 compounds, including a collection of drugs approved by the FDA (US), EMA (EU), NHI (Japan), and HC (Canada) regulatory agencies (Huang et al., 2011). Since the SERCaMP reporter reflects the exodosis phenomenon (Trychta et al., 2018a), compounds identified in the screen have the potential to prevent exodosis by different mechanisms such as stabilizing ER calcium or augmenting ERS retrieval.
1. Henderson, M.J., Wires, E.S., Trychta, K.A., Richie, C.T., and Harvey, B.K. (2014). SERCaMP: a carboxy-terminal protein modification that enables monitoring of ER calcium homeostasis. Mol Biol Cell 25, 2828-2839.
2. Huang, R., Southall, N., Wang, Y., Yasgar, A., Shinn, P., Jadhav, A., Nguyen, D.T., and Austin, C.P. (2011). The NCGC pharmaceutical collection: a comprehensive resource of clinically approved drugs enabling repurposing and chemical genomics. Sci Transl Med 3, 80ps16.
3. Trychta, K.A., Back, S., Henderson, M.J., and Harvey, B.K. (2018a). KDEL Receptors Are Differentially Regulated to Maintain the ER Proteome under Calcium Deficiency. Cell Rep 25, 1829-1840 e1826.
SEQUENCE No. (1, 2, 3, etc.); […] (e.g., Cells, Incubation, Reagent, etc.); VALUE and DESCRIPTION.
1; Reagent; 5 uL; 1000 SH-SY5Y cells per wells
3; Compound; 23 nL; Control inhibitor / compound library
5; Reagent; 100 nM; Thapsigargin
7; Reagent; 1 uL; 0.5x coelenterazine
8; Detection; Luminescence; ViewLux imaging system
NOTES (numbers refer to sequence above)
1; SH-SY5Y human neuroblastoma cells stably expressing GLuc-SERCaMP (SH-SY5Y-GLuc-ASARTDL) cells were seeded in 1,536 well white tissue culture treated plates (Corning, Cat# 7464) in DMEM-high glucose-sodium pyruvate (ThermoFisher Scientific, Cat #10569) supplemented with 10% bovine growth serum (Hyclone), 10 U/ml penicillin (Gibco), 10 ug/ml streptomycin (Gibco), and 20 mM HEPES.
2; Assay plates were incubated for 5 hour at 37C in a humidified incubator containing 5% CO2.
3; qHTS libraries (23 nl, final concentrations of 1.53 uM, 7.67 uM, 38.3 uM) or controls (neutral control: DMSO, positive control: dantrolene) were added using a Kalypsis pin-tool Robotic System equipped with 1536 pinheads.
4; Cells were then incubated for 16 hours at 37C, 5% CO2.
5; Thapsigargin was added at 100 nM to deplete ER calcium stores.
6; Cells were incubated for 4 hour (37 °C, 5% CO2)
7; Gaussia luciferase in the medium was measured by adding 1 ul of 0.5x coelenterazine (final concentration 0.07x) prepared in Gaussia Luciferase Glow Assay Buffer (Pierce), without addition of the Cell Lysis Buffer Reagent.
8; Luminescence was measured using a ViewLux […] CCD imaging system (Perkin Elmer) equipped with clear filters. […] The same controls were also used for the calculation of the Z' factor, a measure of assay quality control, as previously described (Zhang et al., 1999). […]
Background: Quantitative high-throughput screening tests each substance at several concentrations.
In the case of `CN(C)c1ccc(N=NS(=O)(=O)O)cc1`, the “activity change, negative = decrease” value was -9.73% [at 156 µM] (inactive).
`COc1cc(NC(C)CCCN)c2ncccc2c1` (configuration not stated): the “activity change, negative = decrease” value was -18% (inactive).
As to `C=C[C@H]1CN2CC[C@@H]1C[C@@H]2[C@@H](O)c1ccnc2ccc(OC)cc12`, the Potency was 31.6 µM (active).
As for `NC(=S)c1ccc[n+]([C@@H]2O[C@@H](COP(=O)([O-])OP(=O)(O)OC[C@H]3O[C@@H](n4cnc5c(N)ncnc54)[C@H](OP(=O)(O)O)[C@@H]3O)C(O)C2O)c1` (some centres not stated), the “activity change, negative = decrease” value is -14.1% (inactive).
For `C[N+]1(C)C2CC(OC(=O)[C@H](CO)c3ccccc3)CC1C1OC12` (some centres not stated), the “activity change, negative = decrease” value is -6.21% (inactive).
With `Oc1cc(O)cc(/C=C/c2ccc(O)c(O)c2)c1`, the “activity change, negative = decrease” value is -51.6% [at 156 µM] (inactive).
Take `Cc1c(C(=O)O)c(O)cc2c1C(=O)c1c(O)c([C@@H]3O[C@H](CO)[C@@H](O)[C@H](O)[C@H]3O)c(O)c(O)c1C2=O`: the Potency is 44.7 µM (active).
Consider `Cc1ccc(C(=O)O[C@H](C(=O)O)[C@@H](OC(=O)c2ccc(C)cc2)C(=O)O)cc1` (tested in a mixture with another compound), for which the “activity change, negative = decrease” value was -4.33% (inactive).
With `COc1cc(/C=C/C(=O)CC(=O)/C=C/c2ccc(O)c(OC)c2)ccc1O`, the “activity change, negative = decrease” value was -27.9% (inactive).
With `Oc1ccccc1O`, the Potency was 7.08 µM (active).
On the same count and under the same terms, the value for `N#C/C(=C\c1c[nH]c2ccccc12)C(=O)c1ccc(O)c(O)c1` was 12.6 µM (active).
On to `O=C1CN(/N=C/c2ccc(-c3ccc([N+](=O)[O-])cc3)o2)C(=O)N1`, for which the Potency is 11.2 µM (active).
Turning to `CNCC[C@H](Oc1ccc(C(F)(F)F)cc1)c1ccccc1`, the “activity change, negative = decrease” value was 203% (inactive).
For the compound `Oc1cc2c(cc1O)CN(C(=S)NCCc1ccc(Cl)cc1)CCC2`, the Potency is 15.8 µM (active).
In the case of `Cn1cc(C2=C(c3ccc(Cl)cc3Cl)C(=O)NC2=O)c2ccccc21`, the Potency is 39.8 µM (active).
`CCCN(CC1CC1)c1nc(C)nc(Nc2c(Cl)cc(Cl)cc2Cl)c1Cl`: the “activity change, negative = decrease” value was 5.21% (inactive).
Take `COc1ccc(/C=C/C(=O)Nc2ccccc2C(=O)O)cc1OC`: the Potency was 39.8 µM (active).
For `O=C(O)Cc1ccc2c(c1)C(=O)c1ccccc1CO2`, the “activity change, negative = decrease” value is -6.87% (inactive).
As to `O=C(/C=C/c1ccc(O)c(O)c1)OCCc1ccccc1`, the Potency result was “inactive and 4.47 µM (active)”.
As for `CCCCCCCC/C=C\CCCCCCCC(=O)NCCO`, the Potency entry is “inactive”.
For the compound `O=C(Nc1ccccc1)c1cc([N+](=O)[O-])ccc1Cl`, the “activity change, negative = decrease” value was 20.2% (inactive).
In the case of `N.N.N.N.N.N.N.N.N.N.N.N.N.N.O.O.[Ru+4].[Ru+5].[Ru+5]`, the Potency is 7.08 µM (active).

The values above are taken from PubChem BioAssay (NCATS).
